Results reported in PubChem BioAssay AID624168 (Sanford-Burnham Center for Chemical Genomics, 2012).
Hit rate of the full screen: of about 360,000 compounds, about 800 (0.22%) were called active. The entries come from a sample that favours actives as a whole. Values without a mark were called inactive.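 The calls were made as follows: active = activation of at least 8% versus controls, or a plate z-score of at least 8; inactive = the rest.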

Experiment: activators of alpha-DG glycosylation, primary screen, uHTS, Pro5-aDG cells, AlphaScreen (AID 624168);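 also: Pro5 are CHO cells carrying HIG-tagged alpha-DG that lacks glycosylation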
Details: alpha-DG glycosylation AlphaScreen (IIH6), at 10 µM, stronger effect = higher value, 0% Pro5, 100% B10-LARGE cell signal

Point of comparison: `CCn1c(SCc2cccc(C(=O)O)c2)nnc1-c1ccc(Cl)cc1`, activation 0%. Against it:
- O=[N+]([O-])c1ccc(C=Nc2ccc(Cl)cc2Cl)s1 — lower, -0.4%
- Cc1ccc(S(=O)(=O)N2CCN(CC(=O)N/N=C/c3ccc(Br)s3)CC2)cc1 — lower, -0.1%
- Cc1nn(Cc2ccc(Cl)cc2)c(Cl)c1/C=N/NC(=O)CNc1ccccc1F — higher, 0.9%
- Cc1c(C(=O)N2CCCC2)c(S(=O)(=O)NCC(C)c2ccccc2)c(C)n1C (centres undefined) — lower, -0.1%
- O=S(=O)(N1CCCCC1)N1CCNCC1 — the same, 0%
- CC(C)[C@@H](C(=O)O)N(Cc1cccc(CN([C@H](C(=O)O)C(C)C)S(C)(=O)=O)c1)S(C)(=O)=O — lower, -0.1%
- COc1ccc(F)cc1S(=O)(=O)N1CCCCC1 — lower, -0.1%
- COCCCNC(=S)N(CCN(C)C)Cc1cc2cc3c(cc2[nH]c1=O)OCCO3 — lower, -0.2%
- Cc1cccc2cc(CN(Cc3cccs3)C(=S)NCc3ccco3)c(=O)[nH]c12 — the same, 0%
- Cc1cccc(C)c1NC(=O)N1CC=C(n2c(=O)[nH]c3ccccc32)CC1 — higher, 0.1%
- O=C(Nc1cc(S(=O)(=O)Nc2ccc(Cl)cc2)ccc1O)c1ccc(F)cc1F — higher, 0.4%
- CC(=O)N(c1ccc2oc(=O)sc2c1)S(=O)(=O)c1ccc(C)cc1 — the same, 0%
- O=C(CN(c1cc(C(F)(F)F)ccc1Cl)S(=O)(=O)c1ccccc1)NCc1cccnc1 — higher, 0.2%
- O=C(Nc1ccc(-n2ccnc2P(=O)(O)c2ccccc2)cc1)c1ccccc1Br — lower, -0.1%
- COc1ccc(C2c3[nH]c4ccccc4c3C[C@H]3C(=O)N(CC(C)C)CC(=O)N23)c(OC)c1 (some centres undefined) — higher, 0.3%
- COc1ccc(CC(=O)NC2CCSc3ccccc32)cc1OC (centres undefined) — higher, 0.1%
- COc1ccc(C2(CNC(=O)Cc3ccc(OC)c(OC)c3)CCCC2)cc1 — lower, -0.3%
- Cc1c(C(=O)N(C)CCc2cnn(C)c2)oc2c(F)cccc12 — higher, 0.2%
- COCCc1nn2c(=O)cc(COC(=O)c3cc(OC)c(OC)c(OC)c3)nc2s1 — lower, -0.1%
- CN1OC(COC(=O)c2ccc(Cl)cc2)CC1c1ccccc1 (centres undefined) — higher, 0.1%
- Cc1ccc(C(=O)C(=S)N2CCOCC2)cc1 — the same, 0%
- O=C(Nc1nnc(S(=O)(=O)N2CCCCCC2)s1)c1cccc(Br)c1 — lower, -0.2%
- COc1cccc(C(=O)Nc2nnc(S(=O)(=O)N3CCOCC3)s2)c1 — lower, -0.1%
- CC(C)(C)OC(=O)N1CCC(C(=O)NNC(=O)c2ccc(Cl)cc2Cl)CC1 — higher, 0.1%
- c1ccc2c(NC3C4CC5CC(C4)CC3C5)nc(N3CCOCC3)nc2c1 (centres undefined) — higher, 0.7%
- CCOc1ccc(CCNC(=O)CCc2nnc3ccc(N4CCCC4)nn23)cc1OCC — higher, 0.3%
- COCCCC1CCN(C(=O)C2CCC(=O)N(C3CCCCCC3)C2)CC1 (centres undefined) — lower, -0.3%
- COC(=O)C(Cc1c[nH]c2ccccc12)NC(=O)CCNC(=O)c1ccco1 (centres undefined) — higher, 0.2%
- COc1ccccc1N1CC(C(=O)Nc2nnc(SCC(=O)NCC3CCCO3)s2)CC1=O (centres undefined) — lower, -0.1%
- CCOc1ccccc1Nc1nnc(SCC(=O)Nc2cc(C)on2)s1 — lower, -0.2%
- COc1ccccc1OCCn1c(SCC(N)=O)nc2ccccc21 — the same, 0%
- O=C(C1CCCN(S(=O)(=O)c2ccc([N+](=O)[O-])cc2)C1)N1CCCCC1 (centres undefined) — higher, 0.9%
- O=C1C(=O)N(c2ccccc2)c2ccccc21 — higher, 2.6%
- COc1cc(C(C)=O)ccc1OC(=O)CN1C(=O)c2ccccc2C1=O — lower, -0.1%
- O=C(NCc1ccc(F)cc1)C1CCN(C(=O)Nc2ccc(F)cc2)CC1 — lower, -0.1%
- Cc1[nH]c(C)c(S(=O)(=O)N2CCN(c3cccc(C(F)(F)F)c3)CC2)c1C(=O)N1CCCCC1 — lower, -0.4%
- CC1(C)CC(=O)C=C(NC2CC(C)(C)NC(C)(C)C2)C1 — lower, -0.2%
- CCOCCCNCc1ccc(OCc2ccc(F)cc2)c(OC)c1 — higher, 0.1%
- CCN(CC)CCNCc1ccc(OCc2ccc(Cl)nc2)c(OC)c1 — higher, 0.3%
- CCCCNCc1ccc(SC)cc1 — higher, 0.3%
- C[C@H](CO)N1C[C@H](C)[C@H](CN(C)CC2CC2)Oc2ccc(NC(=O)CCN3CCOCC3)cc2C1=O — higher, 0.2%
- Cc1ccc(N2C(=O)SC(N(CC(=O)O)c3ccc(C)cc3)C2=O)cc1 (centres undefined) — higher, 1.3%
- Fc1cccc(Cl)c1COc1ccc(-c2nnco2)cc1 — lower, -0.1%
- O=C(/C=C/c1ccc(Cl)cc1)NCCCn1ccnc1 — lower, -0.1%
- CS(=O)(=O)N(CC(=O)N1CCCCCC1)c1cccc(Cl)c1Cl — lower, -0.1%
- COc1ccc(CCCNC(=O)C2Cc3c(-c4cccc(C(N)=O)c4)ccnc3O2)cc1 (centres undefined) — higher, 0.1%
- COc1ccc(NC(=O)COc2ccc(C(=O)c3ccc(F)cc3)cc2)cc1S(N)(=O)=O — the same, 0%

In the case of `CC(C)(C)c1cc(C(=O)N/N=C/c2ccc([N+](=O)[O-])s2)n[nH]1`, the activation is reported as 2.7% (active).
For `Cc1ccccc1NCC(=O)N/N=C\c1ccc([N+](=O)[O-])s1`, the activation was 9.3% (active).
With `Cc1cc(C)c2[nH]c(=O)c(CN(Cc3ccccc3)C(=S)NCCCN(C)C)cc2c1` the activation was 8.7% (active).
With `O=C(c1cccnc1)N(c1cc2sc(=O)oc2c2ccccc12)S(=O)(=O)c1ccccc1` the activation was 8.9% (active).
With `COc1ccc(CC(=O)Nc2nc(-c3ccc(F)c(F)c3)cs2)cc1OC` the activation was 2.7% (active).
In the case of `COc1cccc(C(=O)Nc2nnc(S(=O)(=O)N3CCCCC3)s2)c1`, the activation is reported as 10.9% (active).
In the case of `CCOc1ccccc1Nc1nnc(SCC(=O)NCC2CCCO2)s1` (centres undefined), the activation is reported as 5.2% (active).
In the case of `NC1=CC(=O)C(=O)c2cccnc21`, the activation is reported as 4.9% (active).
In the case of `CC(C)OC(=O)CN1C(=O)C(=O)c2ccccc21`, the activation is reported as 14.6% (active).
With `COc1cc(CNCCN(C)C)ccc1OCc1c(F)cccc1Cl` the activation was 8.5% (active).
With `CN(C)CCCNC(=O)/C=C/c1ccc(OCc2c(F)cccc2Cl)cc1` the activation was 13.4% (active).
